We go through 44 compounds from PMC4336329 (PLoS ONE, 2015).

The structures appear in SMILES notation. Among all 310,000 compounds or so, about 2,200 (0.71%) showed an effect of 50% or more. Effects have a minus sign here. The sample holds strong results, similar compounds and a random draw of the others, so the mix is not that of the screen.

The target of this assay is human ether-à-go-go-related gene (hERG) potassium channel (human, UniProt Q12809). Nature of the assay: primary screen, population patch clamp on CHO cells stably expressing hERG; higher = less effect of the substance.
Sequence of human ether-à-go-go-related gene (hERG) potassium channel (Q12809 whole entry, looked up): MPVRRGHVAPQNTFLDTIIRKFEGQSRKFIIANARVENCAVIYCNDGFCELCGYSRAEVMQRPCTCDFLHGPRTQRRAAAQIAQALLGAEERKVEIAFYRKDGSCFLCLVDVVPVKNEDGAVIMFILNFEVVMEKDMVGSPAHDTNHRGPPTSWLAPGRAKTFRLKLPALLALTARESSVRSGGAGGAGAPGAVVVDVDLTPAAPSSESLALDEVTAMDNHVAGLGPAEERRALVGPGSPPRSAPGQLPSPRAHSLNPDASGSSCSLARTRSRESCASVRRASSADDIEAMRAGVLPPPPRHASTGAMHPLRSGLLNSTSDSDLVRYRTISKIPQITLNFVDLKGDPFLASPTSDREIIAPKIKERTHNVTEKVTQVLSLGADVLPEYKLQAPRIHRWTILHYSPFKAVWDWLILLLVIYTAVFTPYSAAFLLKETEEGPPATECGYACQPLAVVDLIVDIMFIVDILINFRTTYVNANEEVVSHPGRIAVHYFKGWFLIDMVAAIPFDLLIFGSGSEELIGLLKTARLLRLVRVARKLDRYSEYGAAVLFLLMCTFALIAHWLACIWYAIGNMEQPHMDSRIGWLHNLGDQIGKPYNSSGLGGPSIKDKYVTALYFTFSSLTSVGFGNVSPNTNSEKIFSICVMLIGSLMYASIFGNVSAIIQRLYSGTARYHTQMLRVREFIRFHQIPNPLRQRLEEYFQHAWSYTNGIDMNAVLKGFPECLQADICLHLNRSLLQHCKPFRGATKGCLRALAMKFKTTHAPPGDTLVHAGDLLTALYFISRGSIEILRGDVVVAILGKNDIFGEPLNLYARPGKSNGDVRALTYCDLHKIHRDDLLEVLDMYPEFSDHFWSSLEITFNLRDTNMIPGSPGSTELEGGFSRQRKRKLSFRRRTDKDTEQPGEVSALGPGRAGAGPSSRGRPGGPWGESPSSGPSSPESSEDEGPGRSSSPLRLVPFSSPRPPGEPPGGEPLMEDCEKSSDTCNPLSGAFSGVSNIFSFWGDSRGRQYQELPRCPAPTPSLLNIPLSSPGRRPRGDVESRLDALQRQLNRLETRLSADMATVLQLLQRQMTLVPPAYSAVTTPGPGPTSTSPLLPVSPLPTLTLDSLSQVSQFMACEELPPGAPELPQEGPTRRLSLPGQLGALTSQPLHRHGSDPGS
Consider `Cc1ccc(-n2c(C)cc(C(=O)CSc3nnc4ccccn34)c2C)cc1`, for which the “hERG current change (%, negative = inhibition) at 1uM” value is 0.977%.

As for `CCN(CC)CCCNC(=O)c1cn(CC)c2ccc(S(=O)(=O)N(C)C3CCCCC3)cc2c1=O`, the “hERG current change (%, negative = inhibition) at 1uM” value was -5.96%. To `CC1(C(=O)N2CCN(c3ccccc3)CC2)CC1(Cl)Cl` (centres unmarked) belongs 10.3%. The figure for `c1ccc(-c2nn3nnnc3c3ccccc23)cc1` is -82.9%; for `CNC(=S)NNC(=O)c1sc2cc(C(F)(F)F)cnc2c1-c1ccccn1` it is 4.79%. To `CCc1ccc(N2C(=O)CC(N3CCN(Cc4ccc5c(c4)OCO5)CC3)C2=O)cc1` (centres unmarked) belongs -1.13%; to `Nc1nc(N2CCCCC2)nc(N2CCCCC2)n1`, -78.5%; to `NC(=O)c1ccccc1NC(=O)c1cc(S(=O)(=O)N2CCCCC2)ccc1N1CCOCC1`, -60.5%.

Turning to `COc1cc(C(=O)O)c2c(c1C)OC(=O)c1c(C)cc(O)c(C=O)c1O2`, the “hERG current change (%, negative = inhibition) at 1uM” value was determined as 22.5%.

Take `O=C(N/N=C/c1c(O)ccc2ccccc12)c1cccc(C(F)(F)F)c1`: the “hERG current change (%, negative = inhibition) at 1uM” value is recorded as 13.9%. Take `O=C(c1ccco1)N1CCN(C(=O)C2CC(=O)N(c3ccc(Cl)cc3)C2)CC1` (centres unmarked): the “hERG current change (%, negative = inhibition) at 1uM” value is given as -80.2%. To `Nc1nnc(SCc2nc3scc(-c4ccccc4)c3c(=O)[nH]2)s1` belongs 15.6%; to `COc1ccc(OCC(=O)Nc2ccc3c(c2)nc(CCN2CCC(C)CC2)n3C)cc1`, -46.3%; to `Cc1oc(-c2ccccc2Cl)nc1CN1C(=O)CN=C(c2ccccc2)c2ccccc21`, 9.3%. The figure for `COc1ccccc1C(=O)Nc1ccnn1C1CCN(Cc2ncc[nH]2)CC1` is 6%.

As to `c1ccc(-c2nc3nonc3c3nc4ccccc4n23)cc1`, the “hERG current change (%, negative = inhibition) at 1uM” value is -1.03%. Turning to `O=C(NCc1ccccc1)N1CCC(n2cnc3cc(F)ccc32)CC1`, the “hERG current change (%, negative = inhibition) at 1uM” value is -56.6%.

On to `Cc1cc(C)c(S(=O)(=O)Cc2ccc(Cl)cc2)c(=O)[nH]1`, for which the “hERG current change (%, negative = inhibition) at 1uM” value stood at 9.42%.

Turning to `CC(=O)NC(CC(=O)OCc1ccc([N+](=O)[O-])cc1)c1ccccc1` (centres unmarked), the “hERG current change (%, negative = inhibition) at 1uM” value is -27%. The figure for `O=C(c1nc2ccccn2c1CN1CCCC(OCc2ccccc2)C1)N1CCCC1` (centres unmarked) is -25.7%; for `O=C(O)C(=O)O.c1ccc(COc2ccc(OCCCN3CCCC3)cc2)cc1` it is -39.1%; for `Cc1ccc(Cl)cc1NS(=O)(=O)Cc1ccccc1` it is 14.1%. On to `COc1ccc(-n2c(-c3ccc(Br)cc3)c[n+]3c2CCCCC3)cc1.[Br-]`, for which the “hERG current change (%, negative = inhibition) at 1uM” value is reported as -24.6%. `COc1ccc(C(=O)C[n+]2cc(-c3ccc(OC)cc3)n3c2CCCC3)cc1.[Br-]`: the “hERG current change (%, negative = inhibition) at 1uM” value is given as 11.5%. Consider `O=C(c1ccccc1Br)N1CCCC(c2nc(-c3cccs3)no2)C1` (centres unmarked), for which the “hERG current change (%, negative = inhibition) at 1uM” value is given as 13.2%.

For `COc1ccc(N2CCN(c3nc(=S)n(-c4ccccc4)c(C)c3C(C)=O)CC2)cc1`, the “hERG current change (%, negative = inhibition) at 1uM” value is on record as 10.2%. For the compound `COc1ccc(-c2coc3c(C)c4oc(=O)c(CCC(=O)O)c(C)c4cc23)cc1`, the “hERG current change (%, negative = inhibition) at 1uM” value is 6.19%. For the compound `O=C(c1nc2ccccn2c1CN1CCN(c2ccccc2O)CC1)N1CCCC1`, the “hERG current change (%, negative = inhibition) at 1uM” value was 26%. The figure for `COc1ccc(/C=C(\NC(=O)c2ccc([N+](=O)[O-])cc2)C(=O)N2CCOCC2)cc1` is -54.9%. With `Cc1ccc2nc(-c3ccccc3)nc(SC(C)C(=O)NCc3cccs3)c2c1` (centres unmarked), the “hERG current change (%, negative = inhibition) at 1uM” value is 16.6%. The figure for `CCOc1ccc(NC(=O)CN2CCN(CC(=O)Nc3ccc(Cl)c(C(F)(F)F)c3)CC2)cc1` is -6.47%; for `COCCCn1c(=O)/c(=C\c2ccccc2OC(F)F)s/c1=C(/C#N)C(=O)N1CCOCC1` it is 9.19%; for `CCCCc1c(O)nc2sccn2c1=O` it is 5.53%.

`CC(C)Cc1cc(CN2CCCC(CO)(Cc3cccc(Cl)c3)C2)[nH]n1` (centres unmarked): the “hERG current change (%, negative = inhibition) at 1uM” value was -14.7%. The figure for `O=C(/C=C/c1cccc([N+](=O)[O-])c1)N1CCN(Cc2ccccc2)CC1` is -20.3%. Consider `OC[C@H]1O[C@@H](Oc2ccc3cc(Br)ccc3c2)[C@H](O)[C@@H](O)[C@H]1O`, for which the “hERG current change (%, negative = inhibition) at 1uM” value is on record as 4.75%.

Regarding `Cc1cccc(-n2c(C)nc3cc(C(=O)N4CCC5(CC4)OCCO5)ccc32)c1`, the “hERG current change (%, negative = inhibition) at 1uM” value is -14.2%. The figure for `Cc1cccc(CCNCc2cc3cccc(C)c3[nH]c2=O)c1` is -35.7%; for `Cc1ccc2nc3c(cc(C(=O)NCc4ccco4)c(=N)n3C3CCCC3)c(=O)n2c1` it is -83.2%; for `Br.O=C(CN1CCCCC1)c1ccc(OC(F)F)cc1` it is -63.4%. `CC(=O)Oc1ccc(/C=C(\NC(=O)c2ccco2)C(=O)NCc2ccccc2)cc1`: the “hERG current change (%, negative = inhibition) at 1uM” value is -58.9%. With `COc1ccc(Cc2n[nH]c(=S)n2NC(=O)Nc2ccc(Cl)c(Cl)c2)cc1`, the “hERG current change (%, negative = inhibition) at 1uM” value is 10.2%. For the compound `CC(Nc1nc(N2CCOCC2)nc2ccccc12)c1ccccc1` (centres unmarked), the “hERG current change (%, negative = inhibition) at 1uM” value was -52.7%. To `CCn1cc(C2N3CC4(C)CN2CC(C)(C3)C4=O)c2ccccc21` (centres unmarked) belongs 4.63%.
